Source: PubChem BioAssay (NCI)
The panel holds about 79,000 compounds, 15% with a hit somewhere; the sample as a whole holds those more often. Active and inactive are the calls of the source. No stated cut-off is given here; in the data, active means growth inhibition above about 70%; inactive means the rest.

Assays:
[1] = NCI Yeast Anticancer Drug Screen. Data for the rad52 strain (AID 147);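 further: 0% = growth of vehicle-treated control cultures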; conditions: S. cerevisiae rad52 mutant growth inhibition, stronger effect = higher value
Summary of the method: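 DNA repair-defective yeast; compound exposure; growth scored against vehicle controls.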

[2] = NCI Yeast Anticancer Drug Screen. Data for the wt1 strain (AID 149);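 further: 0% = growth of vehicle-treated wt1 cultures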; conditions: S. cerevisiae wt1 strain (SPY 50644) growth inhibition, stronger effect = higher value
Summary of the method: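 Each compound is tested on wt1 yeast and the loss of growth versus vehicle gives the inhibition value.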

[3] = NCI Yeast Anticancer Drug Screen. Data for the rad50EPP+ strain (AID 151);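 further: 0% = growth of vehicle-treated control cultures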; conditions: S. cerevisiae rad50 mutant strain, stronger effect = higher value
Summary of the method: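 rad50EPP+ yeast treated with test compounds. Readout: growth vs vehicle control.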

[4] = NCI Yeast Anticancer Drug Screen. Data for the mgt1 strain (AID 153); conditions: S. cerevisiae mgt1 mutant growth inhibition, stronger effect = higher value
Summary of the method: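 Growth inhibition relative to vehicle controls was scored for the mgt1 yeast strain after compound exposure.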

[5] = NCI Yeast Anticancer Drug Screen. Data for the rad50 strain (AID 155);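 further: 0% = growth of vehicle-only cultures of the same strain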; conditions: S. cerevisiae rad50 strain growth inhibition, stronger effect = higher value
Summary of the method: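 Vehicle-treated cultures provide the reference for the growth inhibition reported for compound-exposed, repair-deficient yeast.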

[6] = NCI Yeast Anticancer Drug Screen. Data for the mec2-1 strain (AID 157); conditions: S. cerevisiae mec2-1 strain, stronger effect = higher value
Summary of the method: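 Growth inhibition is read against vehicle-treated controls after compound exposure of the mec2-1 yeast strain, which is defective in DNA damage repair or cell cycle control.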

[7] = NCI Yeast Anticancer Drug Screen. Data for the rad14 strain (AID 159);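 further: 0% = growth of vehicle-treated control cultures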; conditions: S. cerevisiae rad14 strain growth inhibition, stronger effect = higher value
Summary of the method: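 Inhibition of growth is reported for a repair-deficient yeast mutant following compound treatment, calculated relative to cultures that received vehicle.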

[8] = NCI Yeast Anticancer Drug Screen. Data for the sgs1 mgt1 strain (AID 161);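 further: 0% = growth of cultures given vehicle only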; conditions: S. cerevisiae sgs1 mgt1 strain, stronger effect = higher value
Summary of the method: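 Percent growth inhibition was derived by comparing compound-exposed mutant yeast with vehicle-exposed cultures. The strain carries alterations in DNA damage repair.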

[9] = NCI Yeast Anticancer Drug Screen. Data for the CLN2oe strain (AID 163);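 further: 0% = growth of vehicle-only control cultures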; conditions: S. cerevisiae CLN2oe strain, stronger effect = higher value
Summary of the method: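 Compound-treated yeast; growth vs vehicle ctrl = % inhibition. Genetically altered strain (cell-cycle control).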

[10] = NCI Yeast Anticancer Drug Screen. Data for the cln2 rad14 strain (AID 165);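 further: 0% = growth equal to vehicle treated cultures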; conditions: S. cerevisiae cln2 rad14 strain, stronger effect = higher value
Summary of the method: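 Growth inhibition, relative to vehicle-treated controls, is the read-out. The test organism is a yeast strain with defined genetic alterations, cln2 rad14.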

[11] = NCI Yeast Anticancer Drug Screen. Data for the bub3 strain (AID 167); conditions: S. cerevisiae bub3 mutant strain, stronger effect = higher value
Summary of the method: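 Mutant yeast screening strain plus compound; vehicle-treated cultures serve as the 0% inhibition reference.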

[12] = NCI Yeast Anticancer Drug Screen. Data for the wt2 strain (AID 169); conditions: S. cerevisiae wt2 strain growth inhibition, stronger effect = higher value
Summary of the method: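 Compound exposure of yeast; growth compared with vehicle controls; inhibition reported.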

[13] = NCI Yeast Anticancer Drug Screen. Data for the mlh1 strain (AID 171);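 further: 0% = growth of vehicle-treated control cultures of the same strain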; conditions: S. cerevisiae mlh1 strain growth inhibition, stronger effect = higher value
Summary of the method: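 Compounds are applied to a genetically altered yeast strain, and its growth is compared with that of vehicle-treated cultures to give percent inhibition.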

[14] = NCI Yeast Anticancer Drug Screen. Data for the sgs1 strain (AID 173);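 further: 0% = growth of vehicle-only control cultures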; conditions: S. cerevisiae sgs1 mutant, stronger effect = higher value
Summary of the method: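 Compounds applied to genetically altered yeast; growth compared with vehicle-treated cultures to give % inhibition.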

[15] = NCI Yeast Anticancer Drug Screen. Data for the mlh1 rad18 strain (AID 175); conditions: S. cerevisiae mlh1 rad18 strain growth inhibition, stronger effect = higher value
Summary of the method: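 Cells of a genetically altered yeast strain, deficient in DNA damage repair, were treated with compound. Their growth was then compared with that of vehicle-treated cultures to give inhibition.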

[16] = NCI Yeast Anticancer Drug Screen. Data for the rad18 strain (AID 177); conditions: S. cerevisiae rad18 mutant growth inhibition, stronger effect = higher value
Summary of the method: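 Compounds are applied to a repair-deficient yeast strain, and growth is compared with that of vehicle-treated cultures to give percent inhibition.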

[17] = at 5.0 µM (retest, dose inferred, filed as 0.5)
[18] = at 50.0 µM (retest, dose inferred, filed as 5.0)

Measured: growth inhibition

O=[N+]([O-])c1oc2ccc3ccccc3c2c1CCO
inactive: [2]; at 1.2 µM 2% | [2]; at 3.7 µM 14% | [3]; at 1.2 µM 63% | [4]; at 1.2 µM 7% | [4]; at 3.7 µM 27% | [9]; at 1.2 µM 29% | [9]; at 3.7 µM 66% | [11]; at 1.2 µM -17% | [11]; at 3.7 µM -3% | [11]; [17] 14% | [12]; at 1.2 µM 5% | [12]; at 3.7 µM 19% | [13]; at 1.2 µM 10% | [13]; at 3.7 µM 44%
active: [1]; at 1.2 µM 89% | [1]; at 3.7 µM 94% | [1]; at 11.0 µM 97% | [1]; at 33.0 µM 98% | [1]; at 100.0 µM 98% | [2]; at 11.0 µM 75% | [2]; at 33.0 µM 97% | [2]; at 100.0 µM 98% | [3]; at 3.7 µM 84% | [3]; at 11.0 µM 95% | [3]; at 33.0 µM 97% | [3]; at 100.0 µM 98% | [4]; at 11.0 µM 85% | [4]; at 33.0 µM 98% | [4]; at 100.0 µM 99% | [5]; at 1.2 µM 83% | [5]; at 3.7 µM 90% | [5]; [17] 89% | [5]; at 11.0 µM 96% | [5]; at 33.0 µM 98% | [5]; [18] 99% | [5]; at 50.0 µM 99% | [5]; at 100.0 µM 98% | [6]; at 1.2 µM 79% | [6]; at 3.7 µM 92% | [6]; [17] 97% | [6]; at 11.0 µM 98% | [6]; at 33.0 µM 99% | [6]; [18] 99% | [6]; at 50.0 µM 98.2% | [6]; at 100.0 µM 99% | [7]; at 1.2 µM 94% | [7]; at 3.7 µM 97% | [7]; at 11.0 µM 98% | [7]; at 33.0 µM 99% | [7]; at 100.0 µM 99% | [8]; [17] 92% | [8]; [18] 98% | [8]; at 50.0 µM 99.3% | [9]; at 11.0 µM 87% | [9]; at 33.0 µM 97% | [9]; at 100.0 µM 99% | [10]; [17] 98% | [10]; [18] 99% | [10]; at 50.0 µM 98.5% | [11]; at 11.0 µM 78% | [11]; at 33.0 µM 98% | [11]; [18] 99% | [11]; at 50.0 µM 97.8% | [11]; at 100.0 µM 99% | [12]; at 11.0 µM 80% | [12]; at 33.0 µM 97% | [12]; at 100.0 µM 99% | [13]; at 11.0 µM 88% | [13]; at 33.0 µM 98% | [13]; at 100.0 µM 99% | [14]; at 1.2 µM 82% | [14]; at 3.7 µM 88% | [14]; at 11.0 µM 95% | [14]; at 33.0 µM 98% | [14]; at 100.0 µM 99% | [15]; [17] 95% | [15]; [18] 99% | [15]; at 50.0 µM 96.7% | [16]; at 1.2 µM 97% | [16]; at 3.7 µM 96% | [16]; at 11.0 µM 97% | [16]; at 33.0 µM 98% | [16]; at 100.0 µM 99%

O=P(CCCCP(=O)(c1ccccc1)c1ccccc1)(c1ccccc1)c1ccccc1.[Cl][Sn]([Cl])([c]1ccccc1)[c]1ccccc1
inactive: [1]; at 1.2 µM -4% | [1]; at 3.7 µM 26% | [2]; at 1.2 µM -6% | [2]; at 3.7 µM 3% | [2]; at 11.0 µM 26% | [3]; at 1.2 µM 8% | [3]; at 3.7 µM -1% | [3]; at 11.0 µM 2% | [3]; at 33.0 µM 14% | [3]; at 100.0 µM 15% | [4]; at 1.2 µM 13% | [4]; at 3.7 µM 24% | [5]; at 1.2 µM 26% | [5]; at 3.7 µM 24% | [5]; [17] 66% | [6]; at 1.2 µM 11% | [6]; at 3.7 µM 22% | [6]; [17] 48% | [7]; at 1.2 µM 4% | [7]; at 3.7 µM 16% | [9]; at 1.2 µM -16% | [9]; at 3.7 µM -27% | [9]; at 11.0 µM 15% | [10]; [17] 15% | [11]; at 1.2 µM 7% | [11]; at 3.7 µM -3% | [11]; [17] 67% | [11]; at 11.0 µM 50% | [12]; at 1.2 µM -51% | [12]; at 3.7 µM -35% | [12]; at 11.0 µM 43% | [13]; at 1.2 µM 3% | [13]; at 3.7 µM 9% | [14]; at 1.2 µM 0% | [14]; at 3.7 µM 15% | [14]; at 11.0 µM 68% | [16]; at 1.2 µM 3% | [16]; at 3.7 µM 16%
active: [1]; at 11.0 µM 74% | [1]; at 33.0 µM 96% | [1]; at 100.0 µM 97% | [2]; at 33.0 µM 93% | [2]; at 100.0 µM 96% | [4]; at 11.0 µM 74% | [4]; at 33.0 µM 96% | [4]; at 100.0 µM 97% | [5]; at 11.0 µM 82% | [5]; at 33.0 µM 97% | [5]; [18] 98% | [5]; at 50.0 µM 85.7% | [5]; at 100.0 µM 97% | [6]; at 11.0 µM 70% | [6]; at 33.0 µM 95% | [6]; [18] 98% | [6]; at 50.0 µM 87.8% | [6]; at 100.0 µM 96% | [7]; at 11.0 µM 78% | [7]; at 33.0 µM 94% | [7]; at 100.0 µM 96% | [8]; [17] 83% | [8]; [18] 98% | [8]; at 50.0 µM 87.3% | [9]; at 33.0 µM 91% | [9]; at 100.0 µM 95% | [10]; [18] 97% | [10]; at 50.0 µM 81.8% | [11]; at 33.0 µM 93% | [11]; [18] 98% | [11]; at 50.0 µM 87.5% | [11]; at 100.0 µM 96% | [12]; at 33.0 µM 92% | [12]; at 100.0 µM 96% | [13]; at 11.0 µM 80% | [13]; at 33.0 µM 96% | [13]; at 100.0 µM 97% | [14]; at 33.0 µM 96% | [14]; at 100.0 µM 97% | [15]; [17] 84% | [15]; [18] 96% | [15]; at 50.0 µM 89.5% | [16]; at 11.0 µM 82% | [16]; at 33.0 µM 95% | [16]; at 100.0 µM 96%
